Laboratory results: paper PMC4552634, “A New Set of Chemical Starting Points with Plasmodium falciparum Transmission-Blocking Potential for Antimalarial Drug Discovery” (PLoS ONE, 2015)
Screen size: about 13,000 compounds; about 3,200 (25%) showed an effect of 50% or more. This is one part of the list.

System: P. falciparum stage V gametocytes
Design: BacTiter-Glo ATP luminescence viability of purified stage V gametocytes in 384-well plates, per cent inhibition versus DMSO
Settings: 48 h, 5 µM; inhibitor

Row | SMILES | % Inhibition [%]
1 | Cc1cc(N[C@@H](Cc2ccccc2)C(=O)Nc2ccccc2)nc(NCCc2cccs2)n1 [TCMDC-134814] | 131.2
2 | Cc1ccc(C2CCN(CCCCNC(=O)c3ccc(NC(=O)c4ccc(Cl)cc4)cc3)CC2)c(C)c1 [TCMDC-138354] | 9.967
3 | COc1cc(Cc2cnc(N)nc2N)cc(OC)c1OCCNC(=O)[C@@H](N)CCC(=O)O [TCMDC-137685] | -2.761
4 | O=C(NCCCCCN1CCC(c2c[nH]c3ccccc23)CC1)Nc1cccc(I)c1 [TCMDC-139201] | 57.32
5 | Cn1c(=N)n(CC(=O)N2CCc3ccc(Cl)cc3C2Cc2ccc(Cl)c(Cl)c2)c2ccccc21 (stereo not drawn) [TCMDC-138699] | 109.1
6 | COc1ccc(CNCc2ccc(F)cc2)cc1-c1ccc(S(=O)(=O)NCCN2CCCC2)c(C)c1 [TCMDC-132224] | 105.7
7 | Cc1cccc(CNc2nc(C)cc(NCCC(=O)NCCOc3ccccc3)n2)c1 [TCMDC-134884] | 13.93
8 | CNCc1cccc2[nH]c(-c3csc(Cc4cc(Cl)ccc4OCC(C)C)n3)nc12 [TCMDC-132172] | 92.59
9 | COc1cc(F)c2ncc(Cl)c(CCN3CCC(NCc4cc5c(cn4)OCCO5)CC3)c2c1 [TCMDC-134284] | 7.425
10 | CC(=O)NCC(=O)NC1=NC(C)(C)N(OCc2ccc3ccccc3c2)C(N)=N1 [TCMDC-131579] | 9.815
11 | CCc1cc([C@H]2O[C@@H](n3cnc4c(NCC(c5ccccc5)c5ccccc5)nc(NCCNc5ccccn5)nc43)[C@H](O)[C@@H]2O)on1 [TCMDC-138085] | 3.442
12 | Oc1ccc2[nH]c(-c3cccs3)nc2c1CN1CCC(N2CCCC2)CC1 [TCMDC-136356] | -12.57
13 | O=C(/C=C/c1ccc(Cl)c(Cl)c1)N1CCC(CN2CCC(c3c[nH]c4ncccc34)CC2)CC1 [TCMDC-139846] | 9.268
14 | N#Cc1ccc(N(CCOC(=O)c2ccccc2)Cc2ccccc2C(F)(F)F)cc1C(F)(F)F [TCMDC-135738] | -18.34
15 | NC1CCN(Cc2cccc(-c3csc(-c4nc5ccccc5[nH]4)c3)c2)C1 (centres unmarked) [TCMDC-133876] | 10.66
16 | CC(=O)Nc1nc(C(=O)Nc2ccc(-c3cccc(-c4nc5ccccc5[nH]4)c3)cc2)cs1 [TCMDC-137120] | 25.25
17 | O=c1cc(NCc2ccccc2NCc2ccc(Cl)c(Cl)c2)[nH]c2ccccc12 [TCMDC-139499] | -0.9265
18 | NCC(=O)NC12CC3CC(CC(C3)C1)C2 [TCMDC-131419] | -2.875
19 | O=C(NCc1cccc(F)c1)Nc1ccc(-c2cccc(-c3nc4ccccc4[nH]3)c2)cc1 [TCMDC-133297] | 6.044
20 | c1cc(CN2CCc3ccccc3CC2)cc(-c2c[nH]c3nc(NC4CCCC4)ncc23)c1 [TCMDC-133774] | -80.37
21 | CCN(CC)CCOC(=O)c1ccc(NC(=O)c2cc(-c3ccc(C)cc3)nc3ccccc23)cc1 [TCMDC-124019] | 1.245
22 | Cc1cc2ncn(-c3nccc(NCc4ccc(F)cc4)n3)c2cc1C [TCMDC-135877] | 11.81

Row | SMILES | % Inhibition [%]
23 | NCc1ccc(-c2ccccc2CNC2CCN(Cc3ccccc3)CC2)cc1 [TCMDC-140468] | 88.27
24 | COc1cc2nc(NCC3CCN(c4nc(N)c5cc(OC)c(OC)cc5n4)CC3)nc(N)c2cc1OC [TCMDC-138723] | 112.2
25 | Cc1cc(NC(=O)c2sc3ccccc3c2O)no1 [TCMDC-124522] | -1.25
26 | CCc1[nH]nc(C(=O)NC2CCN(CC3(c4ccc(OC)cc4)CCCCC3)CC2)c1C [TCMDC-124840] | 100.4
27 | Cc1cnc(C(=O)Nc2ccc3c(c2)CCCN(Cc2c[nH]c4cnccc24)C3)cn1 [TCMDC-134846] | 9.147
28 | CN1Cc2cc(NC(=O)/C=C/c3ccccc3Cl)ccc2C(C)(C)C1 [TCMDC-139315] | 78.19
29 | COc1ccc(Cl)cc1N1CCN(CCCNC(=O)c2ccc(-c3nc4cc(Cl)c(F)cc4[nH]3)cc2)CC1 [TCMDC-140094] | 66.12
30 | COC(=O)c1ccc2c(-c3nc4ccc(OC)cc4[nH]3)c[nH]c2c1 [TCMDC-135457] | 32.14
31 | COc1ccc(OCC(O)CN(Cc2ccccc2OC)C(=O)Nc2ccc(Br)cc2)cc1 (centres unmarked) [TCMDC-141494] | 25.96
32 | CN1CCN(CCCSc2ccc3c(c2)ncn3-c2cc(OCc3ccccc3C(F)(F)F)c(C(N)=O)s2)CC1 [TCMDC-135408] | 12.22
33 | CCC(CC)n1c(C)cc2c3c(N)nc(N)nc3ccc21 [TCMDC-137283] | 15.6
34 | COc1ccc(Nc2nc(NC3CCN(Cc4ccccc4)CC3)cc(-c3ccncc3)n2)cc1 [TCMDC-134021] | -30.5
35 | COc1ccc(CN(C)CCCc2ccc(NC(=O)c3cccc4c(=O)c5ccccc5[nH]c34)cc2)cc1OC [TCMDC-131963] | 13.74
36 | CCN(CC)S(=O)(=O)c1ccc(Cl)c(C(=O)Nc2ccc3nc(C)sc3c2)c1 [TCMDC-124376] | 33.54
37 | Cc1cccc2[nH]c(-c3cccc(-c4cccc(NC(=O)COc5ccccc5C(N)=O)c4)c3)nc12 [TCMDC-132130] | 45.07
38 | CC(C)(C)c1cc(CN2CCN(Cc3ccccc3)CC2)cc(C(C)(C)C)c1O [TCMDC-125537] | -7.705
39 | O=C(Nc1ccc(C(=O)OCC2CCCN3CCCCC23)cc1)c1ccc([N+](=O)[O-])cc1 (stereo not drawn) [TCMDC-124028] | -7.885
40 | COc1cccc(NC(=O)Nc2ccc(C)c(-c3ccc(C(=O)Nc4ccncc4)cc3)c2)c1 [TCMDC-133704] | -18.6
41 | O=C(C=Cc1ccc(Cl)c(Cl)c1)NCCCCCN1CCC(CCNC(=O)/C=C/c2ccccc2)CC1 [TCMDC-139566] | 81.69
42 | COc1cc(CCCOc2c(N)nc(N)nc2N)cc(OC)c1OC [TCMDC-131361] | 8.778
43 | Cc1c(CCNC(=O)CCCN2CC(C)CC(C)C2)c2ccccc2n1C (centres unmarked) [TCMDC-131457] | 10.13
44 | COc1cc(NC(=O)Nc2ccc([N+](=O)[O-])cc2OC)c(OC)cc1Cl [TCMDC-124366] | 14.63

Row | SMILES | % Inhibition [%]
45 | CC(C)(C)OC(=O)N1CCN(c2ccccc2NC(=O)c2cccc(C(F)(F)F)c2Oc2ccc(F)cc2)CC1 [TCMDC-140951] | -16.31
46 | CN1CCCN(Cc2cccc(-c3ccc(CNC(=O)c4cccc(Cl)c4)c(F)c3)c2)CC1 [TCMDC-133370] | 8.787
47 | COCCNC(=O)C(CNC(=O)c1ccc2c(c1)OCO2)NC(=O)c1ccc(-c2ccccc2)cc1 (centres unmarked) [TCMDC-140308] | -7.15
48 | Cc1cccc2[nH]c(-c3cccc(-c4cccc(NC(=O)c5cccnc5)c4)c3)nc12 [TCMDC-136927] | 36.77
49 | COc1ccccc1N1CCN(C(C(=O)NCc2ccc(C)cc2)c2ccc(C)cc2)CC1 (centres unmarked) [TCMDC-135501] | -5.21
50 | CCCCCCN1CCC(NCc2cccc(C#N)c2)CC1 [TCMDC-141670] | -17.05
51 | COc1cc(NC(=O)/C=C/c2cccc3ccoc23)ccc1OCCN(C(C)C)C(C)C [TCMDC-139958] | 3.846
52 | COc1ccc2nccc([C@@H](O)CN3CCC(c4cc(-c5ccc(Cl)cc5)n[nH]4)CC3)c2n1 [TCMDC-141436] | 81.16
53 | CC(C)NCc1ccc(-c2ccc(NC(=O)c3ccc(Cl)cc3)cc2)cc1 [TCMDC-132586] | 47.91
54 | CC(C)(C)SC1SC(SC(C)(C)C)C(OC(=O)c2ccccc2)C(OC(=O)c2ccccc2)C1OC(=O)c1ccccc1 (centres unmarked) [TCMDC-131948] | -26.61
55 | C1=CN(Cc2ccccc2)C=CC1=C1C=Nc2ccccc21 [TCMDC-138319] | 1.652
56 | O=C(NC1CCC(CN2CCC(c3c[nH]c4ccccc34)CC2)CC1)c1ccc(-c2ccccc2[N+](=O)[O-])o1 (centres unmarked) [TCMDC-140295] | -19.57
57 | COc1cccc(Nc2nc(C)cc(NC3CCN(Cc4ccccc4)CC3)n2)c1 [TCMDC-134022] | -46.19
58 | CC(C)CCN1CCC(Oc2cccc(NC(=O)c3ccc(C(F)(F)F)cc3)c2)CC1 [TCMDC-133738] | 13.2
59 | CC(C)C[C@H](NC(=O)c1ccc(OCCN2CCOCC2)cc1)C(=O)N[C@H](/C=N/NC(=O)c1ccccc1)CCc1ccccc1 [TCMDC-135817] | 2.96
60 | O=C(Nc1ccnc(N2CCCN(Cc3cccc(O)c3)CC2)c1)c1ccc(F)cc1 [TCMDC-134961] | -9.577
61 | O=C(NC1CCN(c2ccnc3cc(Cl)ccc23)C1)c1ccccc1F (stereo not drawn) [TCMDC-133660] | -3.046
62 | COc1cc2nc(NCCc3ccccc3)nc(NCc3cnn(C)c3C)c2cc1OC [TCMDC-135459] | 100.1
63 | CC(CCCCCC(=O)Nc1ccc(CC(C)NCCc2cccc(Cl)c2)cc1)NCCc1cccc(Cl)c1 (centres unmarked) [TCMDC-139800] | 109.3
64 | CCCNC(=O)CN1CN(c2ccccc2)C2(CCN(C(=O)c3ccc(C(C)(C)C)cc3)CC2)C1=O [TCMDC-125173] | -65.45
65 | CC1CN(c2cnn(C/C=C/c3ccc(NC(=O)c4ccc5nonc5c4)cc3)c(=O)c2Cl)CC(C)N1 (centres unmarked) [TCMDC-132468] | 104.2
